Assay [1] deals with Glucocorticoid receptor (Homo sapiens) (UniProt P04150). Put plainly: qHTS assay for small molecule agonists of glucocorticoid receptor signaling (AID 588532; active = well fitted curve in the direction sought with a large enough effect in the signal ratio, with a control signal flat; the % refers to the signal ratio;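 also: 100% = dexamethasone at 0.1 µM and 0% = DMSO only wells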). The conditions noted are these: HeLa MMTV-bla, beta-lactamase ratio, agonist, 18 h; activation: stronger effect = higher value, percent of dexamethasone control, DMSO zero. In outline:
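Quantitative HTS using CellSensor MMTV-bla HeLa cells in charcoal/dextran-treated serum; compounds tested up to 92 uM. After 18 h at 37 C, CCF4 dye reported reporter induction.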
A general note: qHTS replaces the single test concentration by a dilution series.

Assay [2] addresses Peroxisome proliferator-activated receptor delta (Homo sapiens) (UniProt Q03181). Kind of assay: qHTS assay for small molecule agonists of peroxisome proliferator-activated receptor delta signaling (AID 588534).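 Also: 0% = DMSO basal wells and 100% = positive control agonist at 10 µM.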 In outline:
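Reporter cells were plated and held 5 hrs at 37 C before compounds were added. After 18 hrs at 37 C, CCF4 dye was loaded for 2 hrs at RT and fluorescence measured.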

The target in assay [3] is Vitamin D3 receptor (Homo sapiens) (UniProt P11473). Put plainly: qHTS assay for small molecule agonists of vitamin D receptor signaling (AID 588543).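 Also: 0% = DMSO basal and 100% = reference agonist control.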 In outline:
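qHTS in agonist mode: compound titrations stimulate a VDR-driven β-lactamase reporter in HEK293T cells over 16 h at 37 °C. Response normalized to 50 nM 1α,25-dihydroxyvitamin D3 = 100%, DMSO = 0%; Hill fitting gives EC50 and maximal response.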

Assay [4] deals with Thyroid hormone receptor beta (Homo sapiens) (UniProt P10828). Kind of assay: qHTS assay for small molecule agonists of thyroid hormone receptor beta signaling (AID 588545). In outline:
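In this cell-based screen, titrated compounds act on HEK 293 cells held in medium with 2% charcoal/dextran FBS, NEAA and pyruvate for 18 hrs at 37 C. Responses are expressed relative to T3 (10 nM) as 100% and basal DMSO as 0%.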

Assay [5] concerns the target Vitamin D3 receptor (Homo sapiens) (UniProt P11473). Kind of assay: qHTS assay for small molecule antagonists of vitamin D receptor signaling (AID 588541).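 Also: receptor activated by calcitriol during compound treatment; series mostly up to about 77 µM; % is scaled to controls: 0 for no effect and ±100 for the full control effect.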 In outline: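 Antagonist-mode beta-lactamase reporter assay: HEK293T VDR-UAS-bla cells were exposed to titrated compound alongside 1-alpha,25-dihydroxyvitamin D3 at 3 nM final for 16 h. Values were normalized to the 50 nM agonist control and DMSO basal, with IC50 and efficacy from Hill equation fits.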

Assay [6] has as its target Retinoic acid receptor RXR-alpha (Homo sapiens) (UniProt P19793). Put plainly: qHTS assay for small molecule agonists of retinoid X receptor alpha signaling (AID 588544).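 As to activation: 0% = DMSO basal wells and 100% = reference agonist.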
Experiment in assay [7]: as above
The conditions noted are these: HEK293T RXRa-UAS-bla, beta-lactamase reporter, 18 h; 530 nm emission.

A short description of assay [8]: qHTS assay for environmental chemicals that activate the Aryl hydrocarbon Receptor (AhR) signaling pathway (AID 651777; active = well fitted activation curve with a large enough effect; also: % of control where 0% means no effect; nearly all actives have a fitted effect of over 15% in size). The conditions noted are these: 1A2-DRE human hepatoma cells, luciferase, 24 h; activation: stronger effect = higher value. In outline: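 1A2-DRE human hepatoma reporter line; 1,200 cells/well; cmpd or DMSO 24 h, 37 C/5% CO2; One-Glo 30 min RT; luciferase lum.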

Molecules are shown by their SMILES. Inconclusive results are not listed. The source made the active and inactive calls. Unless noted, calls follow the shape of the full dose curve.

Sequence of Glucocorticoid receptor (Homo sapiens) (P04150 whole entry, looked up): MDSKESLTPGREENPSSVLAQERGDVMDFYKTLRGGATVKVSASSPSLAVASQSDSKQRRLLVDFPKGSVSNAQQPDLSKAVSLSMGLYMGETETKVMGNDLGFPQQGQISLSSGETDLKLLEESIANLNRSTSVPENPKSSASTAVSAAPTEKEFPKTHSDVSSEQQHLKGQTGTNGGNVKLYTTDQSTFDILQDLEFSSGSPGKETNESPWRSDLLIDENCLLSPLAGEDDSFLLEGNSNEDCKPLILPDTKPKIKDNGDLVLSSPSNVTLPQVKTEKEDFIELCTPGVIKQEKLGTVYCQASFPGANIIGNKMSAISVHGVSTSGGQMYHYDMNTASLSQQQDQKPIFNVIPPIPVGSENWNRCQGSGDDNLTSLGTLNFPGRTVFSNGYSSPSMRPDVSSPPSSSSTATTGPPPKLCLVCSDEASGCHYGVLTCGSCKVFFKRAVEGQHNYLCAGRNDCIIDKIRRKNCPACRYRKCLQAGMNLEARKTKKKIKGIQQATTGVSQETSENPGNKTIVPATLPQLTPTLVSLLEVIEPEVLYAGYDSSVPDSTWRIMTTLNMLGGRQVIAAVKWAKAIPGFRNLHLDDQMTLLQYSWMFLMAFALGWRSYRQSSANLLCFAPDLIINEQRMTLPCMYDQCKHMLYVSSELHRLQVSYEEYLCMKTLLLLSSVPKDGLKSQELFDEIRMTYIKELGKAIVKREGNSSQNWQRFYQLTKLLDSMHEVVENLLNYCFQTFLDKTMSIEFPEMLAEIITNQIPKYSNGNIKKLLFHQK
Sequence of Vitamin D3 receptor (Homo sapiens) (P11473 whole entry, looked up): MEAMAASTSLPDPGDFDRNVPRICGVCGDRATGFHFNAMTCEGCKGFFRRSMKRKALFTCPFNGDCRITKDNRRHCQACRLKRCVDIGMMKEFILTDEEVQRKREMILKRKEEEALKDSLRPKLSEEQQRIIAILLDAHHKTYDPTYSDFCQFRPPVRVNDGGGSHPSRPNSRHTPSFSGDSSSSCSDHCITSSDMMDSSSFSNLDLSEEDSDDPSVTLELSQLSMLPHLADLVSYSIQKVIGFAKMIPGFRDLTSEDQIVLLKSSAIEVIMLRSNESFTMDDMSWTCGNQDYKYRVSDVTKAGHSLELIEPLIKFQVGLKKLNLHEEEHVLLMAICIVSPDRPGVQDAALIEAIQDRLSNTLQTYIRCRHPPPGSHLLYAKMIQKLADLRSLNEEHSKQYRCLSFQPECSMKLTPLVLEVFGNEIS
Sequence of Peroxisome proliferator-activated receptor delta (Homo sapiens) (Q03181 whole entry, looked up): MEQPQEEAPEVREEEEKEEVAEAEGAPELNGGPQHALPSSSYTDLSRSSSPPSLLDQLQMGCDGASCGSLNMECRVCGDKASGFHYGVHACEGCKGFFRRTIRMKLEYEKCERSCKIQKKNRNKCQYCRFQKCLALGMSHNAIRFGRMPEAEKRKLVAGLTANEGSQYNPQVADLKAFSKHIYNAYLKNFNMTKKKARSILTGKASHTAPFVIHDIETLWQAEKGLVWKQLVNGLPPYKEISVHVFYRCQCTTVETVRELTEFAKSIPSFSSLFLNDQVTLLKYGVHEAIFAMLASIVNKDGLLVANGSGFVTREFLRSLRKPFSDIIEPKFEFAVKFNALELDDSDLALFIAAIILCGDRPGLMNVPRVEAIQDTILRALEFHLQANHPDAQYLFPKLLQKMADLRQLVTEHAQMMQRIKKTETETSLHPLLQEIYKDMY
Sequence of Retinoic acid receptor RXR-alpha (Homo sapiens) (P19793 whole entry, looked up): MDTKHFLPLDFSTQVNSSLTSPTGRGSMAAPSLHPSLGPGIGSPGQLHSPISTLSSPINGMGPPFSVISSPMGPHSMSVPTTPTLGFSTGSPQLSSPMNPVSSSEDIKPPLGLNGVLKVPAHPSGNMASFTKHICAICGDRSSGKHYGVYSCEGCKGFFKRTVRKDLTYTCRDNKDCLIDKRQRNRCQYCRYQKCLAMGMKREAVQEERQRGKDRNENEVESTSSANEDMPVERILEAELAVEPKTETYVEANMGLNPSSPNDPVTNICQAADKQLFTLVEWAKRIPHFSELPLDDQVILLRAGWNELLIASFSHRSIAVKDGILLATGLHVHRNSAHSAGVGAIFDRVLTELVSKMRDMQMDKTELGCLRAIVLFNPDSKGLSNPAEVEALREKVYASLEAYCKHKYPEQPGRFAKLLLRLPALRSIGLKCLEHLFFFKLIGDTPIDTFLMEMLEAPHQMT
Sequence of Thyroid hormone receptor beta (Homo sapiens) (P10828 whole entry, looked up): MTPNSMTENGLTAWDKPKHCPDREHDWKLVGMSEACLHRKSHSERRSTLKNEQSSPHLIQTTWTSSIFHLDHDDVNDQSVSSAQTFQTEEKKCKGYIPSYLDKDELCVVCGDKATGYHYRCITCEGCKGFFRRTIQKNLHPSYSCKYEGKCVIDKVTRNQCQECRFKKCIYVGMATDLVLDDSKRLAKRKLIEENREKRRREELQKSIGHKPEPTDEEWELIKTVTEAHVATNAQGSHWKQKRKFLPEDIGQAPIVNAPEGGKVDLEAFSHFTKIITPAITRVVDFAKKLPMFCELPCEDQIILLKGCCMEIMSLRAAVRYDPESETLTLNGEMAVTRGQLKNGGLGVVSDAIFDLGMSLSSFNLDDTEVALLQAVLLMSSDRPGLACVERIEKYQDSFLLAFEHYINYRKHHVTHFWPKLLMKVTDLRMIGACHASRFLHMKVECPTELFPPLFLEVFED

Turning to `CC1(C)[C@@H](C=C(Cl)Cl)[C@@H]1C(=O)OCc1cccc(Oc2ccccc2)c1`, in assay [1], the activation was 0.397% (inactive). The compound was classed as inactive in assay [2] and in assay [3]. In assay [4], the Potency result was “inactive”.
For the compound `S=C(S)NCCNC(=S)S`, in assay [1], the activation is -2.17% (inactive). The Potency result in assay [5] and in assay [6] was “inactive” throughout.
`CC(C)N(C)C`: the compound was called inactive in assay [2].
`CC1(C)C(C=C(Cl)Cl)[C@H]1C(=O)OCc1cccc(Oc2ccccc2)c1` (stereo partly drawn): the activation in assay [1] was 0.728% (inactive); in assay [8] it was 0.692% (inactive). The compound was classed as inactive in assay [3]. Also, the max response in assay [7] is -6.06%. In addition, the Potency result in assay [6] was “inactive”.
